Some test systems named below: NCI-H23 lung; NCI-H226 lung; NCI-H322M lung; HOP-62 NSCLC; NCI-H460 lung; HOP-92 NSCLC; NCI-H522 lung; A549/ATCC NSCLC; 786-0 renal; COLO 205 colon; DU-145 prostate; K-562 leukemia; MALME-3M melanoma; MDA-MB-231 breast; RXF 393 renal; SF-268 CNS; SF-295 CNS; SF-539 CNS; UACC-257 melanoma; M14 melanoma.
What all share (assay): NCI-60 one-dose screen, 48 h (100 = growth as untreated, 0 = no growth, -100 = all killed)
Common to all, as to settings: 10 µM unless noted

The text below walks through data of PubChem BioAssay (NCI).

This is part of a sample that, as a whole, favours compounds with a hit. Of some 83,000 tested, about 20% had one in any assay.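 Compound tested at a single concentration for 48 hours in 96-well plates; a percent growth value below 10 was scored as active.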 Unmarked numbers belong to inactive results. The source made the active and inactive calls.

For the molecule `O=C(Nc1cccc(Oc2nnc(Cl)c3ccccc23)c1)Nc1ccc(Cl)c(C(F)(F)F)c1`, the growth with NCI-H23 lung was -52.4% (active); with NCI-H226 lung, -28.2% (active); in the assay on NCI-H322M lung it was -5.16% (active); in the assay with HOP-62 NSCLC it was -81.6% (active); in the assay with NCI-H460 lung it was -77.4% (active); with HOP-92 NSCLC, -38.4% (active). The growth is -67.5% (active) with NCI-H522 lung; -21.9% (active) in the assay on A549/ATCC NSCLC; -42.8% (active) in the assay with 786-0 renal; -69.3% (active) in the assay on COLO 205 colon; -5.14% (active) in the assay on DU-145 prostate; -8.66% (active) in the assay with K-562 leukemia. Besides, the growth in the assay on MALME-3M melanoma is -49.9% (active); with MDA-MB-231 breast it was -57.3% (active); with RXF 393 renal, -62.3% (active); in the assay on SF-268 CNS, -32.2% (active); in the assay on SF-295 CNS, -56.3% (active); in the assay on SF-539 CNS, -73.4% (active). For the same molecule, the growth with UACC-257 melanoma was -68.4% (active); in the assay on M14 melanoma, -62.8% (active).
As to `COc1ccc(-c2nc(SCCC(C)C)nc(N/N=C\c3cccc(Cl)c3)c2C#N)cc1`, the growth is 82.6% in the assay on NCI-H23 lung; 90% in the assay with NCI-H226 lung; 55.8% in the assay on NCI-H322M lung; 49.7% in the assay on HOP-62 NSCLC; 15.2% in the assay with NCI-H460 lung; 62.5% in the assay with HOP-92 NSCLC. For the same molecule, the growth in the assay with NCI-H522 lung was 71.3%; in the assay on A549/ATCC NSCLC it was 59.7%; in the assay with 786-0 renal it was 43.2%; in the assay with COLO 205 colon, 81.9%; in the assay on DU-145 prostate it was 85.4%; in the assay on K-562 leukemia, 79.7%. Further, the growth was 111% in the assay with MALME-3M melanoma; 53% with MDA-MB-231 breast; 87.5% in the assay with RXF 393 renal; 71.1% in the assay with SF-268 CNS; 55% in the assay on SF-295 CNS; 84.3% in the assay on SF-539 CNS. The growth with UACC-257 melanoma was 87.3%; in the assay on M14 melanoma, 101%.
As for `Cc1nc2ccccc2c(/C=C/c2ccc(Cl)cc2)c1C(=O)/C=C/c1ccc(F)cc1`, the growth with NCI-H23 lung was 17.3%; with NCI-H226 lung, -8.4% (active); in the assay on NCI-H322M lung it was 51.8%; in the assay on HOP-62 NSCLC, 3.74% (active); with NCI-H460 lung, -66.9% (active); with HOP-92 NSCLC, 66.3%. Also, the growth in the assay on NCI-H522 lung is 1.17% (active); in the assay with A549/ATCC NSCLC, 74.6%; in the assay on 786-0 renal it was -24.7% (active); in the assay on COLO 205 colon it was 13.9%; in the assay on DU-145 prostate it was -8.13% (active); in the assay on K-562 leukemia, 5.45% (active). In addition, the growth is -6.33% (active) in the assay with MALME-3M melanoma; 1.67% (active) in the assay with MDA-MB-231 breast; -48.9% (active) with RXF 393 renal; 48.6% in the assay on SF-268 CNS; 12.3% with SF-295 CNS; -61.2% (active) in the assay on SF-539 CNS. The growth was 15% with UACC-257 melanoma and 5.81% (active) in the assay with M14 melanoma.
Regarding `Cc1cc(C)c(-c2c(C)cc(C)cc2CBr)c(CBr)c1`, the growth is 85.8% in the assay on NCI-H23 lung; 100% in the assay on NCI-H226 lung; 102% with NCI-H322M lung; 84.6% with HOP-62 NSCLC; 77.2% in the assay with NCI-H460 lung; 106% in the assay with HOP-92 NSCLC. The growth was 66.4% in the assay on NCI-H522 lung; 68.6% in the assay on A549/ATCC NSCLC; 95.8% in the assay with 786-0 renal; 78.6% in the assay on COLO 205 colon; 94.9% in the assay with DU-145 prostate; 67.7% in the assay on K-562 leukemia. In addition, the growth in the assay on MALME-3M melanoma is 73.5%; with MDA-MB-231 breast, 97.9%; with RXF 393 renal, 14.8%; in the assay on SF-268 CNS, 74.2%; in the assay with SF-295 CNS it was 84.7%; in the assay with SF-539 CNS, 96.4%. Also, the growth in the assay with UACC-257 melanoma is 73.9%; in the assay on M14 melanoma, 72.5%.
For the molecule `C[C@]12CC[C@@H]3c4cc(OC(F)F)c(O)cc4CC[C@H]3[C@@H]1CC[C@@H]2OS(N)(=O)=O`, the growth with NCI-H23 lung was 3.46% (active); in the assay with NCI-H226 lung it was 57.4%; in the assay on NCI-H322M lung, 45.4%; in the assay on HOP-62 NSCLC, 43.3%; with NCI-H460 lung it was 13.9%; with HOP-92 NSCLC, 74.6%. The growth is 26% in the assay on NCI-H522 lung; 31.3% in the assay on A549/ATCC NSCLC; 56.4% in the assay on 786-0 renal; 10.7% in the assay with COLO 205 colon; 9.56% (active) with DU-145 prostate; 14.1% in the assay on K-562 leukemia. Moreover, the growth is 27.1% in the assay on MALME-3M melanoma; 50.9% in the assay on MDA-MB-231 breast; 19.1% in the assay on RXF 393 renal; 58.3% in the assay on SF-268 CNS; 12.8% in the assay on SF-295 CNS; 5.62% (active) with SF-539 CNS. The growth in the assay on UACC-257 melanoma is 71.8%; in the assay with M14 melanoma, 17.6%.
For the molecule `CC1(C)OC2C(CO[Si](C)(C)C(C)(C)C)OC(n3c(I)c(C#C[Si](C)(C)C)c(=O)[nH]c3=O)C2O1` (stereo not given), the growth in the assay on NCI-H23 lung was 76.9%; with NCI-H226 lung, 103%; in the assay with NCI-H322M lung it was 106%; in the assay on HOP-62 NSCLC, 99.1%; with NCI-H460 lung, 106%; in the assay with HOP-92 NSCLC, 98.8%. Also, the growth was 90% in the assay with NCI-H522 lung; 94.9% with A549/ATCC NSCLC; 93.9% in the assay with 786-0 renal; 111% in the assay on COLO 205 colon; 107% with DU-145 prostate; 67.5% in the assay with K-562 leukemia. The growth in the assay with MALME-3M melanoma is 109%; in the assay with MDA-MB-231 breast, 98%; in the assay on RXF 393 renal it was -32.9% (active); in the assay with SF-268 CNS, 108%; in the assay on SF-295 CNS, 140%; in the assay on SF-539 CNS, 105%. The growth in the assay with UACC-257 melanoma is 91.3%; with M14 melanoma, 106%.
Turning to `COc1ccc(-c2cc(-c3cc(OC)c(OC)c(OC)c3)c(C#N)c(N3CCOCC3)n2)cc1O`, the growth in the assay with NCI-H23 lung was -6.35% (active); in the assay with NCI-H226 lung, 108%; in the assay on NCI-H322M lung, 65.5%; in the assay on HOP-62 NSCLC, 68.4%; with NCI-H460 lung, 48.1%; in the assay with HOP-92 NSCLC it was 42.8%. In addition, the growth with NCI-H522 lung was 58.4%; with A549/ATCC NSCLC, 65.8%; in the assay with 786-0 renal, 68.9%; in the assay with COLO 205 colon, 97.2%; in the assay with DU-145 prostate, 59%; in the assay with K-562 leukemia, 2.4% (active). For the same molecule, the growth with MALME-3M melanoma is 126%; with MDA-MB-231 breast, 49.8%; with RXF 393 renal, 41.3%; with SF-268 CNS, 49.6%; in the assay on SF-295 CNS, 41.6%; in the assay with SF-539 CNS it was 37.9%. The figures for the growth in the assay with UACC-257 melanoma and in the assay on M14 melanoma were 90.3% and 67.5%, respectively.
As to `COc1cc(/C=N/NC(=O)Cn2c(C(C)C)nc3ccccc32)ccc1O`, the growth was 94.9% with NCI-H23 lung; 93.7% in the assay with NCI-H226 lung; 93.5% in the assay with NCI-H322M lung; 92.9% in the assay on HOP-62 NSCLC; 97.7% in the assay on NCI-H460 lung; 82.3% in the assay on HOP-92 NSCLC. Besides, the growth was 92.4% in the assay with NCI-H522 lung; 105% in the assay with A549/ATCC NSCLC; 104% with 786-0 renal; 109% with COLO 205 colon; 110% in the assay on DU-145 prostate; 100% in the assay on K-562 leukemia. The growth in the assay on MALME-3M melanoma was 105%; in the assay on MDA-MB-231 breast it was 95.5%; in the assay on RXF 393 renal, 95.7%; in the assay with SF-268 CNS it was 91.2%; in the assay with SF-295 CNS, 104%; in the assay on SF-539 CNS it was 94.4%. The growth in the assay with UACC-257 melanoma was 98.2%; in the assay with M14 melanoma, 92.6%.
